Data published in PubChem BioAssay (Tox21).
Results filed as inconclusive are left out. Entries that show only a call come without a potency. Calls of active or inactive are those of the source. Calls follow the shape of the dose curve; as a rule, active = well fitted activation curve with a large enough effect in the repeat runs; inconclusive = weak or mixed curves; inactive = flat fitted curve, though single readings scatter.

Experiment: A CellTox Green Cytotoxicity Assay to monitor cytotoxicity in HEK293 cells - 16 hour (AID 1224888); also: nearly all actives have a fitted effect of over 35% in size
Conditions: CellTox Green fluorescence; series mostly up to 76.8 µM
Source text: National Center for Advancing Translational Sciences [NCATS]
NIH Chemical Genomics Center [NCGC]
U.S. Environmental Protection Agency [EPA]
National Institutes of Environmental Health Sciences [NIEHS]
National Toxicology Program [NTP]
Cell-based models are critical for drug discovery. Determining the natural cytotoxic effects resulting from test compounds is an essential research activity. A CellTox Green Cytotoxicity Assay to monitor cytotoxicity in real time of continues cell culture during 40 hours of the compound treatment was used to screen Tox21 10K library compounds in Hek293 cells. CellTox Green Cytotoxicity Assay is a nonlytic, homogeneous, biofluorescent method to measure cytotoxicity in cell culture after experimental manipulation. The assay system uses a proprietary asymmetric cyanine dye that is excluded from viable cells but preferentially stains the dead cell's DNA. […] Viable cells produce no appreciable increases in fluorescence. Therefore, the fluorescence signal produced by the binding interaction with dead cell DNA is proportional to cytotoxicity.
The mixture of Hek293 cell suspension and reagents were dispensed at 600cells/6 ul/well in 1536-well tissue culture treated black solid bottom plates using a Multidrop dispenser. After the assay plates were incubated at a 37 C/5% CO2 incubator for 5 hours, 23 nL of compounds dissolved in DMSO, positive and negative controls was transferred to the assay plate by a pintool work station. The plates were incubated at 37 C for 40 hours. The fluorescence intensity were measured at 0h, 8h, 16h, 24h, 32h and 40h time points using ViewLux plate reader during compound treatment.
Potency is read from the fitted curve at half-maximal effect.

Row | Compound | Potency
1 | O=C(O)CCc1nc2ccccc2[nH]1 | inactive
2 | C=C[Si]1(C)O[Si](C)(C=C)O[Si](C)(C=C)O[Si](C)(C=C)O1 (stereo not given) | inactive
3 | Nc1ccc(-c2ccc(F)cc2)cc1 | inactive
4 | CCN(CC)CC(=O)OCC(=O)[C@@]1(O)CC[C@H]2[C@@H]3CCC4=CC(=O)CC[C@]4(C)[C@H]3[C@@H](O)C[C@@]21C | inactive
5 | NC(=O)c1ccccc1C(N)=O | 49.2 µM (active)
6 | Nc1ccc(F)cc1F | inactive
7 | C[C@@H](O)[C@H]1C(=O)N2C(C(=O)O)=C(S[C@@H]3CN[C@H](CNS(N)(=O)=O)C3)[C@H](C)[C@H]12 | inactive
8 | O=C(Cl)c1cc(Cl)cc(Cl)c1 | inactive
9 | CCc1ccc2c(c1)C(=O)c1ccccc1C2=O | inactive
10 | CCC(=O)O[C@]1(C(=O)COC)[C@@H](C)C[C@H]2[C@@H]3CCC4=CC(=O)C=C[C@]4(C)C3(F)[C@@H](O)C[C@@]21C (stereo not given in full) | inactive
11 | O=C(O)c1cc(C(=O)O)cc([N+](=O)[O-])c1 | inactive
12 | Clc1ccccc1-c1nc(-c2ccncc2)no1 | inactive
13 | Cc1c(N=C=O)cccc1N=C=O | inactive
14 | CCCCOC(=O)CC#N | inactive
15 | CCCCCCCCNC | inactive
16 | C=CC(=O)OCCCCCCCCCC | inactive
17 | C[Si](C)(C)O[Si](C)(C)O[Si](C)(C)C | inactive
18 | O=C(c1ccc(Cl)cc1)c1ccc(Cl)cc1 | inactive
19 | CCCC1CCOC(C)S1 (stereo not given) | inactive
20 | Cc1cccc(C)c1NC(=O)CN1CCCC1 | inactive

Row | Compound | Potency
21 | COC(=O)C(C)(C)C | inactive
22 | O=P(c1ccccc1)(c1ccccc1)c1ccccc1 | inactive
23 | Clc1nc2ccccc2nc1Cl | inactive
24 | CC(C(=O)O)c1ccc2c(c1)Cc1cccnc1O2 (stereo not given) | inactive
25 | O=C(O)COCC(=O)O | inactive
26 | C=CC(C)(O)CC/C=C(/C)CCC=C(C)C (stereo not given) | inactive
27 | CCCCCCOC(=O)c1ccccc1 | inactive
28 | NCCOCCOCCN | inactive
29 | CCCCCCCCCCCCSC#N | inactive
30 | O=C(C1CCCCC1)N1CC(=O)N2CCCc3ccccc3C2C1 (stereo not given) | inactive
31 | CCCCCO | inactive
32 | COc1ccc(C(=O)c2ccc(C)cc2)c(O)c1 | inactive
33 | C[C@]12CCC(=O)C=C1[C@@H]1C[C@@H]1[C@H]1[C@@H]3[C@@H]4C[C@@H]4[C@@]4(CCC(=O)O4)[C@@]3(C)CC[C@@H]12 | inactive
34 | O=C(O)c1c2ccccc2cc2ccccc12 | inactive
35 | CC(C)=CCCC(C)C=O (stereo not given) | inactive
36 | COC(=O)c1cc(Cl)ccc1[N+](=O)[O-] | inactive
37 | CCCCCCCCCC(C)C=O (stereo not given) | 21.9 µM (active)
38 | CCC(CC)C(=O)O | inactive
39 | Clc1cc(Cl)c2c(c1)N=C1CCCCCN1C2 | inactive
40 | CC(C(=O)O)c1ccc(/C=C2\CCCCC2=O)cc1 (stereo not given) | inactive
